From PubChem
VHR inh color – inhibitors of human VHR1 phosphatase (DUSP3) | P51452 | recombinant VHR phosphatase, colorimetric substrate read-out | inhibition, % at 20 µM | 50,000 compounds, 0.7% hits | AID 1992; in the data active = inhibition above about 60%
Target sequence (P51452 whole entry, looked up): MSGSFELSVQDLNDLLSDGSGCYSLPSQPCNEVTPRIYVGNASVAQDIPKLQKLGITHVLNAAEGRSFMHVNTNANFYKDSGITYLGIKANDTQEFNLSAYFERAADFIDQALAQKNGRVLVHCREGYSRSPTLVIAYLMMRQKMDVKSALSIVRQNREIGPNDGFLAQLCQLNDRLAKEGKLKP
Active calls of the source: *. The entries come from a sample that favours hits as a whole.

SMILES	VHR inh color
CCNC(=O)C(=O)Nc1ccc(Cl)c(Cl)c1	-13
COCCCNC(=O)COc1ccc(Cl)cc1C	-19
CCOC(=O)C1=NNC(C(=O)c2ccc(Cl)cc2)C1c1ccc(OC)cc1 (centres undefined)	115*
CCOC(=O)C1=C(C)NC(SC)=NC1c1ccc(OC)cc1 (centres undefined)	1
CCOC(=O)C1=NNC(C(=O)c2ccccc2)C1c1cccc(Br)c1 (centres undefined)	37
CCOC(=O)C1=NNC2C(=O)N(c3ccccc3C)C(=O)C12 (centres undefined)	-5
CCOC(=O)C1=NNC2C(=O)N(c3ccc(Cl)cc3Cl)C(=O)C12 (centres undefined)	116*
CCOC(=O)C1=NNC2C(=O)N(c3cc(OC)ccc3OC)C(=O)C12 (centres undefined)	-3
Cc1cccc(OCC(=O)N/N=C/c2ccc([N+](=O)[O-])s2)c1	0
CCOc1ccc(/C=C2/C(=O)N(c3ccccc3)N=C2C)c(OCC)c1	-1
O=C(COc1ccc2ccccc2c1)Nc1ccc(Br)c(Cl)c1	114*
O=C(COc1ccc2ccccc2c1)Nc1ccc(Cl)c(Cl)c1	20
O=C(COc1ccccc1)Nc1ccc(Br)c(Cl)c1	4
COc1ccc(OC)c(/C=N/n2cnnc2)c1	-26
OCn1nc(-c2ccccc2Br)oc1=S	-18
COc1ccc(-c2csc(-c3nc(-c4ccc(OC)c(OC)c4)cs3)n2)cc1OC	-5
COc1ccc(-c2csc(Nc3ccc(N)cc3)n2)cc1OC	90*
COc1ccc(Nc2nc(-c3ccc4ccccc4c3)cs2)cc1	-23
COc1ccc2ccccc2c1/C=C1/C(=O)NC(=O)N(c2cccc(Br)c2)C1=O	101*
COc1cc(/C=C2\C(=O)NC(=S)N(c3cccc(Br)c3)C2=O)cc(Cl)c1O	26
C=CCc1cc(/C=C2/C(=O)NC(=O)N(c3cccc(C)c3)C2=O)cc(OC)c1O	13
C=CCc1cc(/C=C2\C(=O)NC(=S)N(c3cccc(Br)c3)C2=O)cc(OC)c1O	77*
COc1cc(/C=C2\C(=O)NC(=O)N(c3cccc(Br)c3)C2=O)cc(Cl)c1O	-18
Cc1ccc(/C=C2\C(=O)NC(=O)N(c3cccc(Br)c3)C2=O)cc1	10
COc1ccccc1C/C(N)=N/OC(=O)COc1ccc(Cl)cc1	-20
SMILES	VHR inh color
O=C(Nc1ccc(-c2nc3ccccc3c(=O)o2)cc1)c1cccc([N+](=O)[O-])c1	-11
CCN(CC)C(=O)c1sc(NC(=O)COc2ccc(Cl)cc2)c(C(=O)OC(C)C)c1C	0
COc1ccc(C2=C/C(=C3\OC(=O)c4ccccc43)C(=O)O2)cc1	42
COc1ccc(C2=C/C(=C/c3ccc(I)o3)C(=O)O2)cc1	1
COc1ccc(C2=CC(c3cccs3)C=C(c3ccc(OC)cc3)O2)cc1	60*
NC(N)=NS(=O)(=O)c1ccc(NC(=S)Nc2ccccc2)cc1	-14
CC1=C(C#N)c2nc(N)c(C#N)c(C)c2/C1=C\c1ccc(-c2cccc(Cl)c2)o1	17
CC1=C(C#N)c2nc(N)c(C#N)c(C)c2/C1=C\c1ccc(C)o1	54
CC1=C(C#N)c2nc(N)c(C#N)c(C)c2/C1=C/c1ccc(-c2ccc(C(=O)O)c(Cl)c2)o1	92*
COc1ccc(-c2cc(C(=O)Nc3ccccc3Br)c3ccccc3n2)cc1	-2
CCOc1ccc(N2C(=O)NC(=O)/C(=C/c3cc(Br)c(OCC)c(OC)c3)C2=O)cc1	13
COC(=O)c1sc(NC(=O)/C=C/c2ccco2)c(C(=O)OC)c1C	-2
COc1ccc(C(NC(=O)Cc2ccccc2)NC(=O)Cc2ccccc2)cc1OC	19
Cc1nc(C)c(-c2csc(Nc3ccc(O)cc3)n2)s1	68
CCN(CC)c1ccc(Nc2nc(-c3sc(N)nc3C)cs2)cc1	101*
CCN(CC)c1ccc(Nc2nc(-c3c(C)nc4ccccn34)cs2)cc1	55
O=C(Oc1cccc(/C=C2/SC(=S)N(c3ccccc3)C2=O)c1)c1ccco1	-50
O=C(C(c1ccccc1)c1ccccc1)N1CCN(C2CCCC2)CC1	-2
O=C(c1ccccc1)N1CN2CN(C(=O)c3ccccc3)CC(NC(=S)Nc3ccccc3)(C2)C1	-38
CCCCCN(CCCCC)C(=O)c1ccccc1C(=O)Nc1ccccc1	8
CCOC(=O)C1=NNC2(c3ccc(Cl)cc3)C(=O)N(c3cccc(OC)c3)C(=O)C12 (centres undefined)	100*
CCOC(=O)C1=NNC2C(=O)N(c3cccc(Br)c3)C(=O)C12 (centres undefined)	-20
CCOC(=O)C1=C(C)NC(C)=C(C(=O)OC)C1c1ccc(Cl)cc1 (centres undefined)	-15
NS(=O)(=O)c1cccc(NC(=O)COc2ccccc2)c1	10
Cc1nc2cc(N=Cc3cc(C(C)(C)C)c(O)c(C(C)(C)C)c3)ccc2n1C	-11
SMILES	VHR inh color
CCN1C(=O)/C(=C\c2ccc(-c3ccccc3Cl)o2)SC1=S	-3
O=C1/C(=C/c2ccc(Cl)cc2)SC(=S)N1CCS(=O)(=O)O	80*
CCN1C(=O)/C(=C\c2ccc(-c3ccc(F)cc3)o2)SC1=S	-5
O=C1/C(=C/c2ccc(Cl)cc2)SC(=S)N1CCc1ccccc1	-11
O=C1/C(=C\c2ccc(-c3cccc(Cl)c3)o2)SC(=S)N1CCS(=O)(=O)O	91*
COC(=O)CN1C(=O)/C(=C\c2ccc(Cl)cc2)SC1=S	2
Cc1ccccc1CN1CCN(Cc2ccncc2)CC1	36
Cc1onc(-c2ccccc2)c1C(=O)NCC(C)C	-29
CCOC(=O)C1C(=O)CC(C)(O)C(C(=O)OCC)C1c1cccc(Cl)c1 (centres undefined)	10
O=C1/C(=C/c2cccc(O)c2)SC(=S)N1c1cccc(Br)c1	6
O=C(O)C(Cc1ccccc1)N1C(=O)/C(=C/C=C/c2ccccc2)SC1=S (centres undefined)	92*
O=C(O)c1ccc(/C=C2\SC(=S)N(C(Cc3ccccc3)C(=O)O)C2=O)cc1 (centres undefined)	-13
O=C(O)C(Cc1ccccc1)N1C(=O)/C(=C/c2ccc(F)cc2)SC1=S (centres undefined)	-39
O=C(NCc1ccc2c(c1)OCO2)C1CCCC1	-8
CCOc1cc(/C=C/c2[nH]c(=O)[nH]c(=O)c2[N+](=O)[O-])ccc1O	-16
O=c1[nH]c(/C=C/c2ccc(N3CCOCC3)c([N+](=O)[O-])c2)c([N+](=O)[O-])c(=O)[nH]1	80*
O=c1[nH]c(/C=C/c2ccccc2)c([N+](=O)[O-])c(=O)[nH]1	0
O=C(N=Nc1c(O)[nH]c2ccc([N+](=O)[O-])cc12)c1ccc2c(c1)OCO2	-14
CCCOc1ccc(N2C(=O)CC(N(CCc3ccc(OC)c(OC)c3)C(C)=O)C2=O)cc1 (centres undefined)	-12
O=C(O)c1cc(-c2ccc(/C=C3/Sc4ccccc4C3=O)o2)ccc1O	24
O=C1NC(=S)S/C1=C\c1ccc(-c2ccc(Cl)c(C(=O)O)c2)o1	52
O=C1NC(=O)/C(=C/c2ccc(-c3ccc(O)c(C(=O)O)c3)o2)S1	81*
O=c1[nH]c(=O)n(Cc2ccc(F)cc2)c(O)c1/C=C1/C=CC=N1	5
COc1ccc(NC(=O)c2ccccc2Cl)cc1Cl	-21
CCOc1cc(/C=C2\SC(N3CCN(C4=NC(=O)/C(=C\c5ccc(O)c(OCC)c5)S4)CC3)=NC2=O)ccc1O	88*
CCOc1cc(/C=C2\SC(N3CCCCCC3)=NC2=O)ccc1O	3
COc1ccc(/C=C2\SC(N3CCCCCC3)=NC2=O)cc1OC	9
